These are literature values, as cited in PubChem BioAssay AID977608.

Screen size: about 4,300 compounds; about 4,300 (100%) were called active. No cut-off is given here; in the data, nearly all actives have IC50 up to about 1400 µM. The set was probably picked from earlier hits. This is one part of the list.

This series in a line: protein-ligand inhibition affinities from structures – PDB-derived complexes (AID 977608).

The term IC50 denotes the midpoint of a concentration-inhibition curve. For `O=C(NO)c1ncc(-c2ccccc2Cl)o1`, where the note is “literature IC50, protein: METHIONINE AMINOPEPTIDASE, PDB entry 4a6w”, the IC50 is 1.9 µM (active).
As for `Cc1ccc(OC[C@@H](O)CNC2Cc3ccccc3C2)cc1C`, the IC50 (literature IC50, protein: Endochitinase CTS1, PDB entry 4txe) is 2.4 µM (active).
For the compound `C1=CC1c1[nH]nc2nccc(-c3ccco3)c12`, the IC50 (literature IC50, protein: CHECKPOINT KINASE 2, PDB entry 4bdj) was 7.2 µM (active).
As to `O=C(NCc1ccc(S(=O)(=O)C2CCN(C3CCOCC3)CC2)cc1)n1cc2ccncc2c1`, the IC50 (literature IC50, protein: Nicotinamide phosphoribosyltransferase, PDB entry 4kfp) was 0.01 µM (active).
In the case of `C[C@H](C(=O)O)c1ccc2c(c1)[nH]c1ccc(Cl)cc12`, the IC50 (literature IC50, protein: Fatty-acid amide hydrolase 1, PDB entry 4do3) was 79 µM (active).
For the compound `Nc1nc(Nc2ccc(S(N)(=O)=O)cc2)sc1C(=O)Nc1cc(F)cc(F)c1`, under “literature IC50, protein: Cyclin-dependent kinase 2, PDB entry 3r9o”, the IC50 was 100 µM (active).
Regarding `Nc1nc(Nc2ccc(S(N)(=O)=O)cc2)sc1C(=O)Nc1cccc(F)c1`, where the note is “literature IC50, protein: Cyclin-dependent kinase 2, PDB entry 3r9d”, the IC50 was 71 µM (active).
`Nc1nc(Nc2ccc(S(N)(=O)=O)cc2)sc1C(=O)Nc1c(F)cccc1F`: the IC50 (literature IC50, protein: Cyclin-dependent kinase 2, PDB entry 3r9h) is 100 µM (active).
Regarding `Oc1ccc(Nc2nc(-c3ccc(Cl)cc3)cs2)cc1`, under “literature IC50, protein: Sphingosine kinase 1, PDB entry 3vzd”, the IC50 is 0.5 µM (active).
For the compound `Cc1nc2ccc(Br)cc2c(-c2ccc(Cl)cc2)c1[C@H](OC(C)(C)C)C(=O)O`, the IC50 runs as follows: (literature IC50, protein: Gag-Pol polyprotein (A128T mutation), PDB entry 4gvm) 0.78 µM (active); (literature IC50, protein: Gag-Pol polyprotein, PDB entry 4gw6) 0.63 µM (active).
Consider `NC(N)c1ccc(CNC(=O)[C@@H]2CCN2C(=O)[C@H](NCC(=O)O)C2CCCCC2)cc1`, for which the IC50 (literature IC50, protein: bovine trypsin, PDB entry 1k1p) was 0.0119 µM (active).
For the compound `CNC(=O)[C@H](Cc1cnc[nH]1)NC(=O)CN(CCCc1ccccc1)CC(=O)O`, under “literature IC50, protein: human insulin degrading enzyme (ide), PDB entry 4gs8”, the IC50 is 0.1 µM (active).
Consider `O=c1ccn([C@@H]2O[C@H](CO[P+](O)(O)O[P+](O)(O)O)[C@@H](O)[C@H]2O)c(=O)[nH]1`, for which the IC50 (literature IC50, protein: human O-GlcNAc transferase and a thioglycopeptide, PDB entry 4gz3) was 1.8 µM (active).
Consider `O=c1ccn([C@H]2C[C@H](O)[C@@H](CO[P+](O)(O)N[P+](O)(O)O[P+](O)(O)O)O2)c(=O)[nH]1`, for which, under “literature IC50, protein: Human dUTPase, PDB entry 3ehw”, the IC50 is 15.2 µM (active).
Consider `COc1cc(Nc2ncc(F)c(Nc3ccc4c(n3)N(CO[P+](O)(O)O)C(=O)C(C)(C)O4)n2)cc(OC)c1OC`, for which the IC50 (literature IC50, protein: Bromodomain-containing protein 4 BRD4-1, PDB entry 4o75) is 21 µM (active).
For `Cc1noc(C)c1-c1ccc2c(Nc3ccccc3C(C)(C)C)c(C(=O)O)cnc2c1`, where the note is “literature IC50, protein: BROMODOMAIN-CONTAINING PROTEIN 4, PDB entry 4bw1”, the IC50 is 1.26 µM (active).
As for `COc1nc2c(Nc3ccccc3C(C)(C)C)c(C(=O)O)cnc2cc1-c1c(C)noc1C`, where the note is “literature IC50, protein: BROMODOMAIN-CONTAINING PROTEIN 4, PDB entry 4bw3”, the IC50 was 0.5 µM (active).
`Cc1noc(C)c1-c1ccc2c(Nc3ccccc3C(C)(C)C)c(C(=O)O)cnc2n1`: where the note is “literature IC50, protein: BROMODOMAIN-CONTAINING PROTEIN 4, PDB entry 4bw2”, the IC50 is 6.31 µM (active).
Take `CCc1cc(-c2nc(O)c(C(N)=O)c(=O)[nH]2)nc([C@H]2CCCC[C@@H]2C(=O)NCc2ccc(Cl)c(Cl)c2)n1`: the 50% inhibitory concentration (IC50) (literature IC50, protein: Phosphopantetheine adenylyltransferase, PDB entry 4nau) was 0.00087 µM (active).
For the compound `COc1cc(OC)nc(C2CCCCC2C(=O)NCc2ccc(Cl)c(Cl)c2)n1` (configuration not stated), the IC50 (literature IC50, protein: Phosphopantetheine adenylyltransferase, PDB entry 4nat) is 0.33 µM (active).
For the compound `CCc1cc(Sc2ncc(C(=O)O)[nH]2)nc([C@H]2CCCC[C@@H]2C(=O)NCc2ccc(Cl)c(Cl)c2)n1`, where the note is “literature IC50, protein: Phosphopantetheine adenylyltransferase, PDB entry 4nah”, the IC50 was 0.49 µM (active).
As to `N[C@@H](C(=O)O)[C@H](O)[C@@]1(C(=O)O)CC[C@H](C[C@H](NC(=O)c2cc(Cl)c(O)c(Cl)c2)C(=O)O)N1`, the IC50 (literature IC50, protein: Glutamate receptor 2, PDB entry 4gxs) was 100 µM (active).
In the case of `OS(O)(O)c1cc(N=C=S)ccc1/C=C/c1ccc(N=C=S)cc1S(O)(O)O`, where the note is “literature IC50, protein: human soluble Adenylyl Cyclase TYPE 10, PDB entry 4clz”, the IC50 is 43 µM (active).
Consider `O=C(NCCCNCc1cc(Cl)cc(Cl)c1)Nc1ccccc1O`, for which the IC50 (literature IC50, protein: Trypanosoma brucei methionyl-tRNA synthetase, PDB entry 4mw0) is 0.039 µM (active).
In the case of `CC[C@H](C)[C@H](NC(=O)[C@H](CC(N)=O)NC(=O)[C@H](Cc1ccccc1)NC(=O)[C@H](Cc1c[nH]c2ccccc12)NC(=O)[C@H](CC(N)=O)NC(C)=O)C(=O)N[C@H](C(=O)N[C@@H](CC(N)=O)C(=O)N[C@]1(C)CCCCCC[C@@](C)(C(=O)N[C@H](C(=O)N[C@@H](CCNC(=O)CNC(=O)[C@@H](N)CO[P+](O)(O)O)C(=O)N[C@@H](CCCCN)C(=O)N[C@@H](CCCCN)C(=O)N[C@@H](CCCCN)C(=O)O)[C@@H](C)CC)NC(=O)[C@H](Cc2c[nH]c3ccccc23)NC(=O)[C@H](CC(C)C)NC1=O)[C@@H](C)O`, the IC50 (literature IC50, protein: HIV-1 neutralizing antibody 4E10 Fab, PDB entry 4ngh) was 0.03 µM (active).
For `CC[C@H](C)[C@H](NC(=O)[C@H](CC(N)=O)NC(=O)[C@H](Cc1ccccc1)NC(=O)[C@H](Cc1c[nH]c2ccccc12)NC(=O)[C@H](CC(N)=O)NC(C)=O)C(=O)N[C@H](C(=O)N[C@@H](CC(N)=O)C(=O)N[C@]1(C)CCCCCC[C@@](C)(C(=O)N[C@H](C(=O)N[C@@H](CCCCN)C(=O)N[C@@H](CCCCN)C(=O)N[C@@H](CCCCN)C(=O)N[C@@H](CCCCN)C(=O)O)[C@@H](C)CC)NC(=O)[C@H](Cc2c[nH]c3ccccc23)NC(=O)[C@H](CC(C)C)NC1=O)[C@@H](C)O`, the IC50 (literature IC50, protein: HIV-1 neutralizing antibody 4E10 Fab, PDB entry 4nhc) is 0.046 µM (active).
